Compounds without any hit were thinned out: in the full panel of roughly 79,000, 15% have a hit. Calls of active or inactive are those of the source. No stated cut-off is given here; in the data, active means growth inhibition above about 70%; inactive means the rest.
How the values were obtained:
[1] = NCI Yeast Anticancer Drug Screen. Data for the rad52 strain (AID 147);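 further: 0% = growth of vehicle-treated control cultures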; details: S. cerevisiae rad52 mutant growth inhibition, active compounds read high
Outline: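 Yeast strain carrying a DNA damage repair alteration was exposed to test compounds. Growth inhibition was measured relative to vehicle-treated controls.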

[2] = NCI Yeast Anticancer Drug Screen. Data for the rad50EPP+ strain (AID 151);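 further: 0% = growth of vehicle-treated control cultures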; details: S. cerevisiae rad50 mutant strain, active compounds read high
Outline: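 Yeast strain carrying rad50 alteration (rad50EPP+) exposed to compounds; growth inhibition measured relative to vehicle-treated controls.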

[3] = NCI Yeast Anticancer Drug Screen. Data for the mgt1 strain (AID 153); details: S. cerevisiae mgt1 mutant growth inhibition, active compounds read high
Outline: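 Yeast mgt1 strain (DNA repair/cell-cycle alteration panel) exposed to compounds; growth inhibition measured relative to vehicle-treated controls.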

[4] = NCI Yeast Anticancer Drug Screen. Data for the rad50 strain (AID 155);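 further: 0% = growth of vehicle-only cultures of the same strain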; details: S. cerevisiae rad50 strain growth inhibition, active compounds read high
Outline: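 Yeast carrying a defined DNA repair defect were exposed to test compounds, and growth was compared with vehicle-treated controls to give percent inhibition.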

[5] = NCI Yeast Anticancer Drug Screen. Data for the mec2-1 strain (AID 157); details: S. cerevisiae mec2-1 strain, active compounds read high
Outline: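 mec2-1 yeast strain, carrying an alteration in DNA damage repair or cell cycle control, was exposed to compounds; growth inhibition was measured relative to vehicle-treated controls.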

[6] = NCI Yeast Anticancer Drug Screen. Data for the rad14 strain (AID 159);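 further: 0% = growth of vehicle-treated control cultures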; details: S. cerevisiae rad14 strain growth inhibition, active compounds read high
Outline: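 Yeast cells carrying a defined DNA-repair defect were exposed to compounds, and growth inhibition was calculated relative to vehicle-treated control cultures.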

[7] = NCI Yeast Anticancer Drug Screen. Data for the sgs1 mgt1 strain (AID 161);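 further: 0% = growth of cultures given vehicle only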; details: S. cerevisiae sgs1 mgt1 strain, active compounds read high
Outline: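 This yeast growth screen uses a strain with defined DNA-repair lesions; compound-treated growth is compared with vehicle-treated growth.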

[8] = NCI Yeast Anticancer Drug Screen. Data for the CLN2oe strain (AID 163);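 further: 0% = growth of vehicle-only control cultures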; details: S. cerevisiae CLN2oe strain, active compounds read high
Outline: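 Yeast cells carrying a defined cell-cycle control alteration were exposed to test compounds. Growth inhibition was scored against vehicle-treated control cultures.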

[9] = NCI Yeast Anticancer Drug Screen. Data for the cln2 rad14 strain (AID 165);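 further: 0% = growth equal to vehicle treated cultures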; details: S. cerevisiae cln2 rad14 strain, active compounds read high
Outline: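 Yeast carrying cln2 and rad14 alterations (cell cycle control and DNA damage repair) were exposed to compounds. Growth inhibition was measured against vehicle-treated controls.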

[10] = NCI Yeast Anticancer Drug Screen. Data for the bub3 strain (AID 167); details: S. cerevisiae bub3 mutant strain, active compounds read high
Outline: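 Compounds were applied to a genetically altered yeast strain carrying a cell-cycle control defect. Growth inhibition was scored against vehicle-treated controls.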

[11] = NCI Yeast Anticancer Drug Screen. Data for the mlh1 strain (AID 171);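 further: 0% = growth of vehicle-treated control cultures of the same strain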; details: S. cerevisiae mlh1 strain growth inhibition, active compounds read high
Outline: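 Yeast carrying a defined genetic alteration in DNA damage repair or cell cycle control were exposed to test compounds. Growth inhibition was measured relative to vehicle-treated controls.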

[12] = NCI Yeast Anticancer Drug Screen. Data for the sgs1 strain (AID 173);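 further: 0% = growth of vehicle-only control cultures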; details: S. cerevisiae sgs1 mutant, active compounds read high
Outline: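 Yeast mutant strains carrying defined defects in DNA damage repair or cell cycle control were exposed to test compounds. Growth inhibition was scored against vehicle-treated controls.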

[13] = NCI Yeast Anticancer Drug Screen. Data for the mlh1 rad18 strain (AID 175); details: S. cerevisiae mlh1 rad18 strain growth inhibition, active compounds read high
Outline: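 Growth inhibition of the yeast strain was measured after compound exposure and expressed relative to vehicle-treated controls. The strain carries defined defects in DNA damage repair.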

[14] = NCI Yeast Anticancer Drug Screen. Data for the rad18 strain (AID 177); details: S. cerevisiae rad18 mutant growth inhibition, active compounds read high
Outline: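 Yeast carrying a defined DNA damage repair alteration were exposed to compounds. Growth inhibition was expressed relative to vehicle-treated controls.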

[15] = at 5.0 µM (retest, dose inferred, filed as 0.5)
[16] = at 50.0 µM (retest, dose inferred, filed as 5.0)

Measured: growth inhibition

O=C1C=C(NCCc2cc(Br)c(O)c(Br)c2)C(=O)c2ncccc21
active: [1]; at 33.0 µM 89% | [1]; at 100.0 µM 94% | [2]; at 33.0 µM 82% | [2]; at 100.0 µM 90% | [3]; at 100.0 µM 94% | [4]; at 33.0 µM 88% | [4]; [16] 89% | [4]; at 50.0 µM 92.1% | [4]; at 100.0 µM 94% | [5]; [16] 92% | [5]; at 50.0 µM 73.8% | [5]; at 100.0 µM 93% | [6]; at 33.0 µM 82% | [6]; at 100.0 µM 93% | [7]; [16] 83% | [7]; at 50.0 µM 89.5% | [8]; at 100.0 µM 90% | [9]; [16] 90% | [10]; [16] 96% | [10]; at 50.0 µM 95.5% | [10]; at 100.0 µM 94% | [11]; at 33.0 µM 82% | [11]; at 100.0 µM 96% | [12]; at 33.0 µM 82% | [12]; at 100.0 µM 96% | [13]; [16] 95% | [13]; at 50.0 µM 91% | [14]; at 11.0 µM 75% | [14]; at 33.0 µM 91% | [14]; at 100.0 µM 95%
inactive: [1]; at 1.2 µM 40% | [1]; at 3.7 µM 50% | [1]; at 11.0 µM 54% | [2]; at 1.2 µM 23% | [2]; at 3.7 µM 38% | [2]; at 11.0 µM 49% | [3]; at 1.2 µM 13% | [3]; at 3.7 µM 15% | [3]; at 11.0 µM 25% | [3]; at 33.0 µM 69% | [4]; at 1.2 µM 18% | [4]; at 3.7 µM 24% | [4]; [15] 1% | [4]; at 11.0 µM 44% | [5]; at 1.2 µM 6% | [5]; at 3.7 µM 21% | [5]; [15] -5% | [5]; at 11.0 µM 28% | [5]; at 33.0 µM 69% | [6]; at 1.2 µM 24% | [6]; at 3.7 µM 21% | [6]; at 11.0 µM 23% | [7]; [15] 4% | [8]; at 1.2 µM -5% | [8]; at 3.7 µM 39% | [8]; at 11.0 µM 41% | [8]; at 33.0 µM 55% | [9]; [15] 21% | [9]; at 50.0 µM 46.2% | [10]; at 1.2 µM -2% | [10]; at 3.7 µM -6% | [10]; [15] 12% | [10]; at 11.0 µM 5% | [10]; at 33.0 µM 68% | [11]; at 1.2 µM 27% | [11]; at 3.7 µM 27% | [11]; at 11.0 µM 36% | [12]; at 1.2 µM 28% | [12]; at 3.7 µM 29% | [12]; at 11.0 µM 43% | [13]; [15] 21% | [14]; at 1.2 µM 55% | [14]; at 3.7 µM 54%
